Assay results: PubChem BioAssay AID720690 (Broad Institute, 2013)
Measured potencies and affinities stand elsewhere. Active and inactive are the calls of the source.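 The calls were made as follows: active = every repeat run showing a signal drop whose fitted half-maximal concentration is at most twice the top tested concentration; inconclusive = repeat runs disagree, or flat partial drop, or poor fit; inactive = the rest.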

Assay: general mammalian cell viability loss – activator set, cherry-pick, cytotoxicity control for miR-122 modulator project, dose response (AID 720690);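 also: 0% = neutral control wells and -100% = MG132 cytotoxic control wells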
Conditions: HEK293T viability, CellTiter-Glo luminescence, 48 h; series mostly up to 26 µM; activity change, negative = cytotoxicity: at the top concentration

SMILES	activity change, negative = cytotoxicity
Cc1cccc(NC(=O)Nc2ccc3c(c2)C(=O)N(C)[C@H]2CC[C@H](CC(=O)O)O[C@H]2CO3)c1	6.36% (inactive)
Cc1nn(C)cc1NC(=O)C[C@@H]1CC[C@H]2[C@@H](COc3ccc(NC(=O)Nc4cccc(Cl)c4)cc3C(=O)N2C)O1	3.14% (inactive)
CCC(=O)N1[C@H](CN(C(C)C)S(C)(=O)=O)[C@@H](c2ccccc2)[C@@H]1CO	-1.45% [at 23.5 µM] (inactive)
Cc1cc(C(F)F)n2ncc(C(=O)NCCc3ccccc3Cl)c2n1	-0.237% (inactive)
CN1C(=O)c2cc(NC(=O)c3cccs3)ccc2OC[C@@H]2O[C@@H](CC(=O)NCC(F)(F)F)CC[C@H]21	-0.216% (inactive)
Fc1ccccc1-c1nc(-c2ccncc2)no1	-12.1% (inactive)
CNC[C@@H]1Oc2cc(C#CC3CCCC3)ccc2S(=O)(=O)N([C@@H](C)CO)C[C@@H]1C	-32.4% (inactive)
CCCC(=O)Nc1ccc2c(c1)C(=O)N(C)[C@H]1CC[C@@H](CC(=O)NCCN3CCCCC3)O[C@H]1CO2	-9.56% [at 23.5 µM] (inactive)
C/C=C/c1ccc([C@H]2[C@@H](CO)N(C(=O)COC)[C@H]2CNC(=O)CC)cc1	-8.03% (inactive)
C=CCc1ccccc1OCC(O)CN1CCN(CCN2C(=O)c3cccc4cccc(c34)C2=O)CC1 (stereo unspecified)	2.13% (inactive)
COC(=O)C[C@@H]1CC[C@@H]2[C@H](COc3ccc(NC(=O)c4cc(F)cc(F)c4)cc3C(=O)N2C)O1	-17.8% (inactive)
COc1cccc(C(=O)Nc2ccc3c(c2)C(=O)N(C)[C@@H]2CC[C@H](CC(=O)NCc4ccc(F)cc4)O[C@@H]2CO3)c1	-25.6% (inactive)
COc1ccc(C#Cc2ccc([C@@H]3[C@@H](CO)N4CCCCN(C(=O)Nc5ccccc5)C[C@H]34)cc2)cc1	-28% [at 12 µM] (inactive)
Cc1ccc(S(=O)(=O)Nc2ccc3c(c2)C(=O)N(C)[C@@H]2CC[C@H](CC(=O)NCCc4ccncc4)O[C@@H]2CO3)cc1	-5.75% (inactive)
Cc1[nH]c(=O)c(C#N)cc1-c1ccccc1	-8.29% (inactive)
C/C=C/c1ccc([C@H]2[C@@H](CO)N(C(C)=O)[C@@H]2CN(C(=O)COC)C(C)C)cc1	2.1% (inactive)
COc1ccc(NS(=O)(=O)c2ccc(NC(=O)C(C)(C(F)(F)F)C(F)(F)F)cc2)nn1	5.66% (inactive)
CCN(C[C@@H]1N[C@@H](CO)[C@@H]1c1ccc(C2=CCCC2)cc1)C(=O)c1cccnc1	8.54% [at 23.5 µM] (inactive)
COc1cccc(CNC(=O)C[C@@H]2CC[C@H]3[C@H](COc4ccc(NS(=O)(=O)c5ccccc5F)cc4C(=O)N3C)O2)c1	-13.5% (inactive)
Cc1cc(C(=O)Nc2ccc3c(c2)C(=O)N(C)[C@H]2CC[C@H](CC(=O)N[C@H](C)c4ccccc4)O[C@H]2CO3)no1	-17.2% (inactive)
CCCNC(=O)C[C@H]1CC[C@@H]2[C@H](COc3ccc(NS(=O)(=O)c4ccccc4C)cc3C(=O)N2C)O1	-4.31% [at 23.5 µM] (inactive)
CN1C(=O)c2cc(NC(=O)C3CC3)ccc2OC[C@@H]2O[C@H](CC(=O)NC3CCC3)CC[C@H]21	-3.55% [at 23.5 µM] (inactive)
CC(C)NC(=O)N(C)C[C@H]1Oc2cc(C#C[C@H](C)O)ccc2S(=O)(=O)N([C@@H](C)CO)C[C@H]1C	-2.83% (inactive)
C/C=C/c1ccc([C@H]2[C@H](CO)N[C@H]2CN(CC(C)C)C(=O)c2ccccn2)cc1	-12.9% (inactive)
COc1ccccc1NC(=O)Nc1ccc2c(c1)C(=O)N(C)[C@H]1CC[C@H](CC(=O)Nc3ccc4c(c3)COC4)O[C@@H]1CO2	5.52% (inactive)
CC(=O)N1[C@H](CO)[C@@H](c2ccccc2)[C@H]1CN(C)C(=O)CN1CCOCC1	-3.31% (inactive)
